Laboratory results: PubChem BioAssay AID504832 (National Center for Advancing Translational Sciences (NCATS), 2011)
Screen size: about 310,000 compounds; about 18,000 (5.8%) were called active. Inconclusive results (about 22%) are left out. Only a selection was taken, and actives are over-represented in it overall. Values without a mark were called inactive. Calls come from the whole dose curve; as a rule, active = well fitted inhibition curve with a large enough effect; inconclusive = small, poorly fitted or top-dose-only effect, or another doubt; inactive = no such curve, though single readings can be large or run the other way.

Experiment: Primary qHTS for delayed death inhibitors of the malarial parasite plastid, 48 hour incubation
Conditions: P. falciparum luciferase growth in erythrocytes; series mostly up to 28.7 µM; activity change, negative = inhibition: at the top concentration
From the text: The goal of this screen is to discover new antimalarial compounds that act by inhibiting the development of the apicoplast in the malarial parasite Plasmodium falciparum. The biochemical processes that make this organelle essential for erythrocytic stage parasites are not well understood. However, antibiotics such as azithromycin and tetracycline, which target the apicoplast translational machinery, have a potent antimalarial effect.
We have developed a cell-based assay that measures parasite growth based on the expression of an integrated copy of a firefly luciferase reporter. To detect small molecules that cause this "delayed death" phenotype, erythrocytes infected with the luciferase-expressing parasites were incubated with compounds for either one or two generations, corresponding to 48 and 96 hours, respectively. Compounds that inhibit parasite growth in the second generation, but not the first, should be enriched in antimalarials that target the apicoplast. Growth inhibition is detected by a decrease in luciferase activity.
Assay Provider: David Fidock and Eric Ekland, Columbia University
Keywords: NIH Roadmap, MLPCN, MLI, MLSMR, qHTS, NCGC, qHTS, malaria, luciferase, viability
Four microliters of culture medium (RPMI 1640 with 0.5% w/v Albumax (GIBCO), 24 mM sodium bicarbonate and 10 ug/mL gentamycin) were dispensed by a Multi-drop Combi into white solid 1536-well plates (Grenier) and 23 nL compound was added by a pin tool. Four microliters of infected erythrocytes (2% hematocrit, 0.1% parasitemia final concentration) in culture medium were dispensed and the plates incubated for 48 hours at 37 C in 5% CO2. Two microliters of luciferase detection reagent was added and luminescence was detected by a ViewLux (PerkinElmer) reader.
% is set by controls: 0 for no effect and ±100 for the full control effect; potency is the fitted concentration of half-maximal effect.

Compound | activity change, negative = inhibition | Potency
Cn1c(-c2ccccc2)c[n+]2c1CCCCC2 | 8.51% | 
COc1ccc(NS(=O)(=O)c2ccc3oc(SCC(N)=O)nc3c2)cc1 | -1.65% | 
Cc1ccc(C(=O)CSc2ccccc2C(=O)O)cc1 | 143% | 
CC[C@@H]1Cc2cc(O)ccc2C2=C1c1ccc(O)cc1C[C@H]2CC |  | 11.7 µM (active)
Cc1cc(NS(=O)(=O)c2ccc(NC(=O)C(C)Oc3cccc(C)c3C)cc2)nc(C)n1 (configuration not stated) | 10.4% | 
O=C(c1ccc(Cl)c(S(=O)(=O)N2CCCCCC2)c1)N1CCN(c2ccc(O)cc2)CC1 |  | 13.1 µM (active)
C=CCn1c(N)cc(=O)nc1SCC(=O)Nc1cccc2ccccc12 | 1.48% | 
CN(c1ccc(O)cc1)c1nc(-c2cccnc2)cs1 | 2.67% | 
CC(C)N(C(=O)c1ccc(-c2ccccc2F)cc1)C(C)C |  | 10.4 µM (active)
CCCNC(=O)CSc1nc(Cc2ccccc2)nc2ccccc12 | -19.7% | 
CCN(CC(=O)Nc1ccc2c(c1)OCO2)S(=O)(=O)c1ccccc1 | 4.03% | 
CCOc1ccccc1OCC(=O)Nc1ccccc1C(=O)NC1CC1 | 35.1% | 
CC(Sc1nn(-c2ccc(Cl)cc2)c(=S)s1)C(=O)NCC1CCCO1 (configuration not stated) | 18.6% | 
Cn1c2cc(B(O)O)sc2c2cnn(Cc3ccccc3F)c(=O)c21 |  | 10.4 µM (active)
Cc1ccccc1N1CCN(CCCN2C(=O)C3CCCCN3C2=O)CC1 (configuration not stated) | 1.5% | 
CCc1sc(C(=O)N2CCN(CC(=O)Nc3cccc(F)c3)CC2)cc1C | 4.46% | 
O=C(CC(c1ccccc1)c1cc(Cl)ccc1O)NCCN1CCOCC1 (configuration not stated) | 47.7% | 
O=C(COC(=O)c1cnccn1)Nc1ccc(Cl)cc1C(F)(F)F | 13.7% | 
CCn1nccc1C(=O)Nc1ccc(S(=O)(=O)NC23CC4CC(CC(C4)C2)C3)cc1 |  | 6.57 µM (active)
CCN(CC(=O)NCCc1ccccc1)S(=O)(=O)c1ccccc1 | 1.84% | 
Nc1ccccc1Sc1ccc(C(F)(F)F)cc1[N+](=O)[O-] | 27.9% | 
COc1ccc(CCNC(=O)Cn2c(=O)n(CC3CCCO3)c(=O)c3ccccc32)cc1OC (configuration not stated) | -10.1% | 
Cc1nnc(SCC(=O)NCCOc2ccc(Cl)cc2)n1-c1ccccc1 |  | inactive
O=C(CCNC(=O)c1ccc(Br)cc1)NCCCc1ccccc1 | 25.6% | 
O=C(CNC(=O)c1ccccc1Br)NNC(=O)c1cccs1 | 0% | 
COCCOC1CCN(C(=O)c2ccc(OC)c(OC3CCN(C(C)C)CC3)c2)CC1 | 10.5% | 

Compound | activity change, negative = inhibition | Potency
OCCNc1nc2ccccc2n1-c1ncnc2sc3c(c12)CCC3 |  | 6.57 µM (active)
CC(=O)c1ccc(N2CCN(CC(O)c3ccccc3)CC2)cc1 (configuration not stated) | 16.4% | 
COc1ccc(NC(=O)CN2CCN(S(=O)(=O)c3ccc(F)cc3)CC2)cc1Cl | -13.7% | 
COc1cccc(C(O)c2nc3ccccc3n2C)c1 (configuration not stated) | 12% | 
COc1ccc2cc(C(=O)O)n(CC(=O)c3ccccc3)c2c1 | 18.2% | 
CC(C)Oc1ccc(CCc2nnc(SCC(=O)O)n2-c2ccccc2)cc1 | 1.18% [at 5.75 µM] | 
O=C(O)c1cc2c(cc1NC(=O)c1c(F)cccc1Cl)OCCCO2 | 6.31% | 
O=C(NCCCN1CCCC1=O)C(=O)NCC1OCCN1S(=O)(=O)c1ccc(Br)cc1 (configuration not stated) | -17.4% | 
Fc1ccccc1C(c1nnnn1Cc1ccc2c(c1)OCO2)N1CCN(Cc2ccccc2)CC1 (configuration not stated) |  | 6.57 µM (active)
Cn1c(=O)oc2cc(S(=O)(=O)NCCC(=O)NCc3ccccc3Cl)ccc21 | 4.72% | 
CN(C)c1nccc(NCc2ccccc2)c1C#N | 12.3% | 
O=C(Nc1ccccc1N1CCN(C(=O)c2ccccc2)CC1)c1ccco1 | -14% | 
Cc1ccc2c(c1)N(CC(=O)NCCCN1CCCCC1)C(=O)c1cccnc1O2 | 5.21% | 
N#Cc1c(Cl)nc(-c2cccnc2)nc1-c1ccccc1 | 0.537% | 
CC(C)(C)OC(=O)Nc1ccc([C@@H](NC(=O)OC(C)(C)C)C(=O)OC(C)(C)C)cc1 |  | 2.08 µM (active)
NC(=O)NC(CC(=O)NNC(=O)c1ccccn1)c1ccc(Cl)cc1 (configuration not stated) | -6.59% | 
O=c1c2ccccc2nc(CSc2nnnn2-c2ccccc2)n1-c1ccccc1 | 21.2% | 
O=C(CCN1C(=O)[C@@H]2Cc3ccccc3CN2C1=O)NCCc1ccccc1 | 0.996% | 
CCCCC1(C(=O)OCC)NC(c2ccc(O)cc2)C2C(=O)N(c3ccccc3)C(=O)C21 (configuration not stated) | 2.39% | 
O=C(NCc1ccccc1Cl)C(=O)NCC1CCCN1S(=O)(=O)c1cccs1 (configuration not stated) |  | 14.7 µM (active)
Oc1ccc(Br)cc1/C=N/Nc1ccccn1 |  | 1.47 µM (active)
Cc1ccccc1Nc1c([N+](=O)[O-])ccc2nonc12 | -12.3% | 
O=C(NCc1ccccc1)C(c1ccccc1)N(C(=O)c1csnn1)c1ccc(F)cc1 (configuration not stated) | -14.5% | 
C=CCOc1ccccc1NC(=O)CN1C(=O)CNC1=O | 1.8% | 
O=C(Nc1ccccc1)N(Cc1cccnc1)Cc1ccco1 | -0.883% | 
COc1ccc(-c2cc(C(=O)NCCCN3CCOCC3)no2)cc1 | 1.35% | 
